Data published in PubChem BioAssay (NCI).
About 83,000 compounds went through this panel and 20% of them were active in at least one assay; those are over-represented in the sample as a whole.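 Negative percent growth values reflect cell death: -40 means 40% of the cells present at the start died, and -100 means all died.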 Calls of active or inactive are those of the source. How the source made its calls: active means growth percent below 10; inactive means the rest.

What was measured:
Experiment in all cases: NCI-60 one-dose screen, 48 h (100 = growth as untreated, 0 = no growth, -100 = all killed)
Conditions in all cases: 10 µM unless noted
RPMI-8226 leukemia = test system: RPMI-8226 leukemia
OVCAR-8 ovarian = test system: OVCAR-8 ovarian
OVCAR-5 ovarian = test system: OVCAR-5 ovarian
OVCAR-4 ovarian = test system: OVCAR-4 ovarian
SK-OV-3 ovarian = test system: SK-OV-3 ovarian
IGROV1 ovarian = test system: IGROV1 ovarian
OVCAR-3 ovarian = test system: OVCAR-3 ovarian
HS 578T breast = test system: HS 578T breast
NCI/ADR-RES ovarian = test system: NCI/ADR-RES ovarian
T-47D breast = test system: T-47D breast

Measured: growth

Cc1c(NC(=O)CSc2nc3sc4c(c3c(=O)n2-c2ccc(Cl)cc2)CCCC4)c(=O)n(-c2ccccc2)n1C
inactive: RPMI-8226 leukemia 86.7% | OVCAR-8 ovarian 97.1% | OVCAR-5 ovarian 99.6% | OVCAR-4 ovarian 91.9% | SK-OV-3 ovarian 93.8% | IGROV1 ovarian 84.9% | OVCAR-3 ovarian 100% | HS 578T breast 88.3% | NCI/ADR-RES ovarian 101% | T-47D breast 90.1%

COC(=O)c1ccc(NC(=S)N2CCc3ccc([N+](=O)[O-])cc3C2)cc1O
inactive: RPMI-8226 leukemia 101% | OVCAR-8 ovarian 101% | OVCAR-5 ovarian 103% | OVCAR-4 ovarian 112% | SK-OV-3 ovarian 98.4% | IGROV1 ovarian 99% | OVCAR-3 ovarian 116% | HS 578T breast 102% | NCI/ADR-RES ovarian 107% | T-47D breast 103%

N#Cc1c(-c2ccc(Cl)cc2)nc(SCc2ccc([N+](=O)[O-])cc2)nc1N1CCNCC1
active: RPMI-8226 leukemia -24.5% | OVCAR-8 ovarian -81.6% | OVCAR-5 ovarian 3.39% | IGROV1 ovarian -1.76% | OVCAR-3 ovarian -32.6% | NCI/ADR-RES ovarian 8.72% | T-47D breast -9.43%
inactive: OVCAR-4 ovarian 26.9% | SK-OV-3 ovarian 111% | HS 578T breast 52.1%

Cc1sc2c(c1C)c(=O)nc1c(-c3nc(-c4ccc(F)cc4)no3)n[nH]n12
inactive: RPMI-8226 leukemia 108% | OVCAR-8 ovarian 104% | OVCAR-5 ovarian 103% | OVCAR-4 ovarian 112% | SK-OV-3 ovarian 101% | IGROV1 ovarian 102% | OVCAR-3 ovarian 121% | HS 578T breast 105% | NCI/ADR-RES ovarian 109% | T-47D breast 95.5%

OC1CCN(CCCOc2c3ccc(Cl)cc3nc3c2oc2ccc(Cl)cc23)CC1
inactive: OVCAR-8 ovarian 27.7% | OVCAR-4 ovarian 55% | SK-OV-3 ovarian 50.8% | OVCAR-3 ovarian 46.5% | HS 578T breast 20.5% | NCI/ADR-RES ovarian 32.4% | T-47D breast 52.3%
active: RPMI-8226 leukemia -8.79% | OVCAR-5 ovarian -28.1% | IGROV1 ovarian 9.03%

Cc1cccc2sc(/N=C(\N)C(Br)Br)nc12
inactive: OVCAR-8 ovarian 32.7% | OVCAR-5 ovarian 41.2% | OVCAR-4 ovarian 64.7% | SK-OV-3 ovarian 87.5% | OVCAR-3 ovarian 29.2% | HS 578T breast 37.2% | NCI/ADR-RES ovarian 17.6% | T-47D breast 41.4%
active: RPMI-8226 leukemia 2.19% | IGROV1 ovarian -65.7%

C=CCn1c(SCC(=O)c2ccccc2)nnc1-c1c[nH]c2ccccc12
inactive: RPMI-8226 leukemia 86.6% | OVCAR-8 ovarian 95.4% | OVCAR-5 ovarian 103% | OVCAR-4 ovarian 97.5% | SK-OV-3 ovarian 120% | IGROV1 ovarian 88.4% | OVCAR-3 ovarian 115% | HS 578T breast 97% | NCI/ADR-RES ovarian 97.4% | T-47D breast 95%

CC(=O)Oc1ccccc1C(=O)Nc1cc(C(C)C)ccc1C
inactive: OVCAR-8 ovarian 13.8% | OVCAR-5 ovarian 43.6% | OVCAR-4 ovarian 16.9% | IGROV1 ovarian 25.5% | HS 578T breast 19.7%
active: RPMI-8226 leukemia 1.78% | SK-OV-3 ovarian 0.738% | OVCAR-3 ovarian 6.75% | NCI/ADR-RES ovarian 9.16% | T-47D breast 9.13%

COc1ccc(/C=N/NC(=O)c2[nH]c3ccc(Br)cc3c2-c2ccccc2)s1
inactive: OVCAR-8 ovarian 12.3% | OVCAR-5 ovarian 51.2% | OVCAR-4 ovarian 75.5% | SK-OV-3 ovarian 25.7% | IGROV1 ovarian 18% | OVCAR-3 ovarian 22.8% | HS 578T breast 29.9% | NCI/ADR-RES ovarian 15.8% | T-47D breast 73.2%
active: RPMI-8226 leukemia 7.49%

C#Cc1nc(C2=C(C)C(OC(C)=O)/C(=N/OC(C)=O)C2)cs1 (stereo not given)
inactive: OVCAR-5 ovarian 30.1% | T-47D breast 67%
active: RPMI-8226 leukemia -45.1% | OVCAR-8 ovarian 0.146% | OVCAR-4 ovarian -46% | SK-OV-3 ovarian -78.4% | IGROV1 ovarian -59% | OVCAR-3 ovarian -15.8% | HS 578T breast 4.76% | NCI/ADR-RES ovarian -5.63%

NS(=O)(=O)c1cccc(Nc2nc(SCC(=O)c3ccc(Cl)cc3)nc3ccccc23)c1
inactive: RPMI-8226 leukemia 65.4% | OVCAR-8 ovarian 39.9% | OVCAR-5 ovarian 116% | OVCAR-4 ovarian 22.5% | SK-OV-3 ovarian 103% | IGROV1 ovarian 76.3% | OVCAR-3 ovarian 85.8% | HS 578T breast 43.5% | NCI/ADR-RES ovarian 91.1% | T-47D breast 63.3%

C#Cc1nc(C2=C(C)C(=N\O)/C(=N/O)C2)cs1
active: IGROV1 ovarian -14.1%
inactive: RPMI-8226 leukemia 72.2% | OVCAR-8 ovarian 92.3% | OVCAR-5 ovarian 109% | OVCAR-4 ovarian 99% | SK-OV-3 ovarian 105% | OVCAR-3 ovarian 118% | HS 578T breast 86.7% | NCI/ADR-RES ovarian 38.5% | T-47D breast 82.6%

O=C1NC(=C(Cl)Cl)/C(=N/S(=O)(=O)N2CCCCC2CC2(C(F)(F)F)N=N2)N1 (stereo not given)
inactive: OVCAR-8 ovarian 17.6% | OVCAR-5 ovarian 91.1% | SK-OV-3 ovarian 136% | HS 578T breast 52.2% | NCI/ADR-RES ovarian 63.4% | T-47D breast 65.7%
active: RPMI-8226 leukemia -6.5% | OVCAR-4 ovarian -10.2% | IGROV1 ovarian -0.053% | OVCAR-3 ovarian -15.1%
